Molecules are shown by their SMILES. This is part of a sample that, as a whole, favours compounds with a hit. Of some 83,000 tested, about 20% had one in any assay.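 How to read the values: 0–100, growth inhibition (40 = 60% inhibited); 0, no net growth; -100 to 0, cell death (-40 = 40% of starting cells died; -100 = all dead).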 Activity calls are given as the source filed them. The calls were made as follows: active = growth percent below 10; inactive = the rest.

For one test, the system named is K-562 leukemia. Briefly: NCI-60 one-dose screen, 48 h (100 = growth as untreated, 0 = no growth, -100 = all killed). The conditions noted are these: 10 µM unless noted.
As for `O=C(Nc1ccc(F)cc1)Nc1ccc(NC(=O)c2cc(Cl)nc3ccccc23)cc1`, the growth was 58.5% (inactive).

As to `O=C(CCN1CCCC1)Nc1ccc2c(Nc3ccc(F)cc3)c3ccccc3nc2c1`, the growth was 0.179% (active).

Regarding `CC(Sc1nc2ccccc2c(=O)n1CCc1ccc(S(N)(=O)=O)cc1)C(=O)Nc1ccc(Cl)cc1` (configuration not stated), the growth is 60.4% (inactive).

`O=C(N/N=C/c1cc2ccccc2n2nnnc12)Nc1ccccc1`: the growth is 95.1% (inactive).

On to `CC1(C)CC(=O)C2=C(C1)N(c1ccc(F)cc1F)C(N)=C(C#N)C2c1cc(Br)ccc1F` (configuration not stated), for which the growth is 87.6% (inactive).

A further test has as its system MALME-3M melanoma. Described as above. The conditions noted are these: 10 µM unless noted.
Turning to `O=C(/C=C/c1ccc(Cl)cc1)c1ccc(NC(=O)N2CCN(c3cc4c(cc3F)c(=O)c(C(=O)O)cn4C3CC3)CC2)cc1`, the growth is 103% (inactive).

Regarding `O=C(/C=C(/C=C/c1csc2ccccc12)OB(F)F)/C=C/c1csc2ccccc12`, the growth is 9.2% (active).

As to `CN1CCN(C(=O)[C@]23CCC(C)(C)C[C@H]2C2=CC[C@@H]4[C@@]5(C)C/C(=C/c6cccnc6)C(=O)C(C)(C)[C@@H]5CC[C@@]4(C)[C@]2(C)CC3)CC1`, the growth was 63.4% (inactive).

With `CC1=CCC(OC(=O)C(C)(O)CCC(O)(C(=O)OC2(C)C=CC(O)(C(C)C)CC2)C(C)C)(C(C)C)CC1` (configuration not stated), the growth is 97.2% (inactive).

For the molecule `NC1=NN=C(N)C1=Cc1cc2ccccc2n2nnnc12`, the growth is 108% (inactive).

As to `COc1ccc(NC(N)=NCCCOc2ccc(F)cc2)cc1`, the growth is 96.6% (inactive).

As for `O=C1c2ccc3c4c(ccc(c24)C(=O)N1CCCNCc1ccccc1)C(=O)N(CCCNCc1ccccc1)C3=O`, the growth was -58.5% (active).
